Activity calls are given as the source filed them.

A short description of experiment [1]: A549 cell viability effects, profiling panel, calcein-AM fluorescence, 48 h, basal (AID 1162). Conditions: higher = more signal.
Experiment [2] can be described thus: adipocyte viability effects, profiling panel, cell-based, 3T3-L1 adipocytes, calcein-AM fluorescence, 48 h, basal (AID 1163). The note with it: 3T3-L1 adipocytes viability, higher = more signal.
A short description of experiment [3]: HepG2 cell viability effects, profiling panel, calcein-AM fluorescence, 48 h, basal (AID 1164). Conditions: higher = more signal.
Experiment [4] is described as follows: MM1S cell viability effects, profiling panel, calcein-AM fluorescence, 48 h, basal (AID 1165).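 Note: viability of MM1S multiple myeloma cells under basal unstimulated conditions.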 The note with it: higher = more signal.
A short description of experiment [5]: basal RPMI8226 viability, no added stimulus, profiling panel, cell-based, calcein-AM fluorescence, 48 h, PK04 Diversity Set (AID 1166).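 Note: cells grown under basal conditions without added stimulus.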 Conditions: RPMI8226 myeloma viability, higher = more signal.
Experiment [6] can be described thus: basal HepG2 mitochondrial membrane potential changes, profiling panel, cell-based, JC-1 fluorescence, 24 h, 100 nL compound (AID 1167). The note with it: higher = more signal.
A short description of experiment [7]: basal 3T3-L1 adipocyte mitochondrial potential changes, profiling panel, cell-based, JC-1 fluorescence, 3T3-L1 adipocytes, 24 h, 100 nL compound (AID 1168). The note with it: JC-1 mitochondrial fluorescence, higher = more signal, called active from +8 up or from −8 down.
Experiment [8] can be described thus: basal RPMI8226 mitochondrial membrane potential changes, profiling panel, cell-based, JC-1 fluorescence, 24 h, 100 nL compound (AID 1169). The note with it: RPMI8226 myeloma, JC-1 mitochondrial potential fluorescence, higher = more signal.
Experiment [9] can be described thus: basal MM1S mitochondrial membrane potential changes, profiling panel, cell-based, JC-1 fluorescence, 24 h, 100 nL compound (AID 1170). Conditions: higher = more signal.
The nature of experiment [10]: A549 lung cancer cell viability effects, profiling panel, resazurin fluorescence, 24 h, PK04 Diversity Set (AID 1171). Conditions: higher = more signal, called active from +8 up or from −8 down.
Note: test concentration not given here.

On to `COCC(=C=CC[C@@H](O)c1ccccc1OCCO)C[C@@H](O)COCc1ccccc1`, for which the z-score in experiment [1] is 1.94; in experiment [2], 1.04; in [3], 1.13; in experiment [4], 0.338; in [5], 0.801; in [6] it was 1.32. Moreover, the z-score in [7] was 0.54 (inactive); in experiment [8] it was -0.719; in experiment [9] it was 1.59; in [10], 1.84 (inactive).

As for `[N-]=[N+]=Nc1ccccc1C[C@]1(C(=O)NCCN2CCOCC2)N=C(c2ccc(OCCCO)cc2)O[C@H]1c1ccccc1N=[N+]=[N-]`, the z-score in [1] is 0.0861; in experiment [2], 0.784; in [3], -0.111; in experiment [4], -2.41; in [5] it was -1.2; in [6], 1.23. The z-score was 1.27 (inactive) in experiment [7], -1 in [8], -0.571 in experiment [9] and -2.47 (inactive) in experiment [10].

For the molecule `NC(=O)[C@H]1[C@@H]2C(=O)O[C@@H](c3ccccc3)[C@@H](c3ccccc3)N2[C@@H](c2ccc(O)cc2)[C@]12C(=O)Nc1ccc(C#CC3(O)CCCCCC3)cc12`, the z-score in experiment [1] is 0.205; in [2] it was 1.54; in experiment [3], 0.961; in experiment [4], -1.13; in [5], -4.08; in experiment [6], -1.39. Moreover, the z-score in experiment [7] is -0.575 (inactive); in experiment [8], -0.808; in [9], -0.184; in experiment [10], 0.995 (inactive).

Consider `O=C1C[C@@](C(=O)NCc2ccccc2)(c2ccc([N+](=O)[O-])cc2)[C@@H](c2ccc(CO)cc2I)N1C1CCCCC1`, for which the z-score is 1.14 in [1]; 0.317 in [2]; 0.593 in [3]; -1.6 in experiment [4]; -1.22 in experiment [5]; 1.67 in experiment [6]. For the same molecule, the z-score is 0.254 (inactive) in [7], -0.572 in [8], 0.576 in [9] and 0.75 (inactive) in [10].

As for `C[N+](C)(C)CCCCCCNC(=O)[C@@H]1C[C@@H]2C(=O)NCC(=O)N2[C@@H]1c1ccc(O)cc1`, the z-score in experiment [1] is -0.261; in experiment [2], -0.166; in [3] it was 0.517; in experiment [4], -0.0232; in experiment [5], 0.0324; in [6], -1.58. The z-score was 0.251 (inactive) in experiment [7], -0.0725 in experiment [8], -0.534 in [9] and 0.28 (inactive) in [10].

As to `COc1ccc(C#Cc2ccc3c(c2)[C@]2(C(=O)N3)[C@H](C(N)=O)[C@H]3C(=O)O[C@H](c4ccccc4)[C@H](c4ccccc4)N3[C@@H]2c2ccc(O)cc2)cc1`, the z-score in [1] was -0.765; in [2], 0.13; in experiment [3], -4.5; in experiment [4] it was -3.29; in experiment [5], -4.56; in [6], -3.11. Also, the z-score in experiment [7] is 0.283 (inactive); in experiment [8], -1.1; in experiment [9] it was -2.28; in experiment [10], -1.05 (inactive).

As for `COCCOC(=O)N1C(=O)[C@@]2(c3cc(C#CCC(C(=O)OC)C(=O)OC)ccc31)[C@H](C(=O)N1CCCCCCC1)[C@H]1C(=O)O[C@H](c3ccccc3)[C@H](c3ccccc3)N1[C@@H]2c1ccc(O)cc1`, the z-score is -0.0336 in [1]; 1.25 in experiment [2]; -0.125 in experiment [3]; -0.575 in experiment [4]; -1.39 in experiment [5]; 0.503 in experiment [6]. For the same molecule, the z-score is 1.1 (inactive) in experiment [7], 0.439 in [8], 0.579 in experiment [9] and 0.616 (inactive) in experiment [10].

In the case of `COC(=O)c1ccc(OC)c(/C=C\CC(CCc2ccccc2)OC(C)=O)c1` (stereo not given), the z-score in experiment [1] was -0.349; in experiment [2], -0.191; in [3], -0.349; in experiment [4], -1.35; in experiment [5], 0.346; in experiment [6] it was -1.3. Further, the z-score in experiment [7] was -0.459 (inactive); in experiment [8] it was -0.48; in experiment [9], 0.893; in experiment [10], 0.671 (inactive).

For the molecule `C=C(C(=O)CC[C@H](OC(=O)c1cccnc1)c1ccc(OCCO)cc1)C(C)C`, the z-score was -0.328 in experiment [1]; 0.165 in experiment [2]; -0.823 in [3]; -3.3 in experiment [4]; -1.75 in experiment [5]; 0.149 in experiment [6]. Also, the z-score is -0.00639 (inactive) in [7], -0.634 in experiment [8], -1.45 in [9] and -0.569 (inactive) in [10].

As for `C=CCNC(=O)[C@@H]1[C@H]2C(=O)O[C@H](c3ccccc3)[C@H](c3ccccc3)N2[C@H](c2ccc(O)cc2)[C@@]12C(=O)Nc1ccc(C#CCCO)cc12`, the z-score is 0.47 in [1]; 0.79 in experiment [2]; -0.168 in [3]; -0.21 in experiment [4]; -0.719 in [5]; -0.931 in experiment [6]. Moreover, the z-score was -0.296 (inactive) in [7], -0.456 in experiment [8], -0.388 in [9] and 1.01 (inactive) in experiment [10].

Take `CN(C)CCCC[C@@H]1NC(=O)[C@H]2C[C@@H](C(=O)NCCCCCCNC(=O)CS)[C@@H](c3ccc(O)cc3)N2C1=O`: the z-score is -0.877 in [1]; 0.0215 in experiment [2]; -1.35 in experiment [3]; -0.245 in [4]; -1.02 in [5]; -1.45 in [6]. For the same molecule, the z-score in experiment [7] was -0.715 (inactive); in experiment [8], 0.683; in experiment [9], 0.441; in experiment [10], -0.415 (inactive).

Turning to `C=CCOC(=O)[C@@H]1[C@H]2C(=O)O[C@H](c3ccccc3)[C@H](c3ccccc3)N2[C@H](c2ccc(OCCOC(=O)[C@@H]3C[C@@H]4C(=O)N[C@@H](CCCCNC(C)=O)C(=O)N4[C@@H]3c3ccc(O)cc3)cc2)[C@@]12C(=O)Nc1ccc(I)cc12`, the z-score in experiment [1] is 0.32; in experiment [2], -0.571; in [3], -0.179; in experiment [4] it was -0.154; in experiment [5] it was 0.165; in experiment [6], -0.396. For the same molecule, the z-score in [7] was 1.21 (inactive); in experiment [8], -0.482; in experiment [9], -1.14; in experiment [10] it was 0.873 (inactive).

Take `O=C1O[C@H](c2ccccc2)[C@H](c2ccccc2)N2[C@H]1[C@@H](C(=O)NC[C@H](O)c1ccccc1)[C@]1(C(=O)Nc3ccccc31)[C@H]2c1ccccc1OCCO`: the z-score in [1] was -1.78; in experiment [2], 0.559; in [3], -5.16; in [4] it was -3.38; in experiment [5], -4.61; in experiment [6] it was -2.92. Moreover, the z-score was 2.95 (inactive) in experiment [7], -1.15 in experiment [8], -2.19 in experiment [9] and -3.12 (inactive) in [10].

In the case of `O=C(O)[C@@]1(Cc2ccccc2)COC(c2ccc(OCCCO)cc2)=N1`, the z-score in [1] was -0.297; in experiment [2] it was 0.139; in experiment [3], 0.0851; in [4], -0.108; in experiment [5], 0.21; in [6] it was -0.519. In addition, the z-score in experiment [7] is -0.0997 (inactive); in [8] it was 0.478; in experiment [9], 0.0336; in [10] it was 0.542 (inactive).

As for `CC(C)C[C@@H]1NC(=O)[C@@]23C(=O)N[C@@H](Cc4ccccc4)C2[C@H](C)[C@@]2(C)O[C@H]2C3/C=C/C/C=C\CNC(=O)[C@@H]2CCCN2C1=O` (stereo not given in full), the z-score in [1] was -0.486; in [2], 0.0971; in experiment [3] it was -0.809; in [4], -0.641; in experiment [5], 0.219; in [6] it was -0.00843. Besides, the z-score is 0.568 (inactive) in experiment [7], 0.548 in experiment [8], -0.491 in [9] and -0.023 (inactive) in [10].
